# Data published in PubChem BioAssay AID588832 (Broad Institute, 2011).
# The campaign covered roughly 8,000 compounds. Fewer than 10 were called active. How the calls were made is not given here. These entries were drawn from the full list.
# Tested on: hedgehog, isoform A (Drosophila melanogaster)
# Test: Hh protein inhibition, biochemical readout – plate reader, single concentration, primary screen (AID 588832);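 further: 0% = neutral control wells and 100% = positive control wells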
# Settings: Biochemical plate reader assay, at 30.3 µM, hits give high values
row,Compound,inhibition
1,Cc1ccc(S(=O)(=O)Nc2ccc(O)c3ncccc23)cc1,64.4% (active)
2,Cc1ccc2c(c1)N(C(=O)CCC(=O)NCCCN1CCN(C)CC1)CCO2,5.23% (inactive)
3,C=CCn1cc(C(=O)NCCCOC)c(=O)c2cc(S(=O)(=O)N3CCC(C)CC3)ccc21,25% (inactive)
4,O=C(COc1ccc2c(-c3ccccc3)cc(=O)oc2c1)N1C[C@H]2C[C@@H](C1)c1cccc(=O)n1C2,1.72% (inactive)
5,Cc1csc2ncc(C(=O)NC(C)c3ccccc3)c(=O)n12 (stereo unspecified),7.24% (inactive)
6,COc1cc2cccc(OC)c(=O)c2c(OC)c1OC,-1.79% (inactive)
7,O=c1c2nnn(-c3ccccc3)c2ncn1C/C=C/c1ccccc1,6.96% (inactive)
8,C/C=C/c1cc(OC)c2c(c1)[C@H](C)[C@@H](c1ccc(O)c(OC)c1)O2,0% (inactive)
9,CC1Cc2nc(SCC(=O)N3CCCc4ccccc43)n(C)c(=O)c2S1 (stereo unspecified),0% (inactive)
10,COc1ccc(-c2cc(=O)oc3cc(OC(C)C(=O)NCc4ccccn4)ccc23)cc1 (stereo unspecified),7.02% (inactive)
11,CCN1C(=O)c2ccccc2S(=O)c2ccc(C(=O)NCCCN3CCCC3=O)cc21 (stereo unspecified),-4.3% (inactive)
12,Cc1cc(Nc2ccc(C(C)C)cc2)n2ncnc2n1,6.72% (inactive)
13,O=c1c(Cc2ccccc2O)c(O)nc2n1CCCS2,3.39% (inactive)
14,COc1ccccc1NS(=O)(=O)c1cc2c(cc1C)NC(=O)CO2,9.62% (inactive)
15,CCCc1cc(C(=O)NCC(C)C)no1,5.23% (inactive)
16,O=C1C=CC2=C3c4cc(O)c(O)cc4CC3(O)COC2=C1O (stereo unspecified),70.4% (active)
17,O=C(C1COc2ccccc2O1)N1CCn2c(nc3ccccc32)C1 (stereo unspecified),4.17% (inactive)
18,Cc1cccc(NC(=O)CSc2nc3ccccc3nc2N2CC(C)OC(C)C2)c1 (stereo unspecified),3.85% (inactive)
19,CCSc1nnc2c(n1)OC(c1ccc(C(=O)O)cc1)N(C(C)=O)c1ccccc1-2 (stereo unspecified),0.848% (inactive)
20,COc1ccc(CN2CCN(C(=O)Cn3ncn4cccc4c3=O)CC2)c(OC)c1OC,2.17% (inactive)
21,CCc1ccc(NC(=O)CSc2nnc(Cn3c(=O)sc4ccccc43)n2C)cc1,16.7% (inactive)
22,COCCNC(=O)CS(=O)Cc1nc(-c2ccc(Cl)cc2)oc1C (stereo unspecified),-2.73% (inactive)
23,COc1ccc(-c2nc(CS(=O)CC(=O)NCCC3=CCCCC3)c(C)o2)cc1 (stereo unspecified),7.69% (inactive)

row,Compound,inhibition
1,CCN(Cc1ccccc1)S(=O)(=O)c1cc(C(=O)OC)n(C)c1,6.72% (inactive)
2,Cc1cc2cc(CNS(=O)(=O)c3ccccc3)ccc2n1C,7.14% (inactive)
3,CCc1nn(CC(=O)N2CCN(C)CC2)c(=O)c2cccn12,5.06% (inactive)
4,CCOc1ccc(NC(=O)CS(=O)(=O)c2cn(C)c3ccccc23)cc1,7.96% (inactive)
5,CCOCCn1c(SCc2ccc(F)cc2)nc2c1c(=O)[nH]c(=O)n2C,-3.67% (inactive)
6,CSC1=NCCN1C(=O)c1ccc(S(=O)(=O)N2CCCC2)cc1,-1.85% (inactive)
7,O=C(Nc1ccccc1Cl)c1ccc2c(c1)N(Cc1ccc(F)cc1)C(=O)CS2=O (stereo unspecified),15% (inactive)
8,Cc1ccc(C)c(NC(=O)CSc2nc3ccccc3nc2N2CCOCC2)c1,9.55% (inactive)
9,Cc1oc(-c2ccc(Cl)cc2)nc1CS(=O)CC(=O)NCc1cccs1 (stereo unspecified),5.23% (inactive)
10,COc1ccc(S(=O)(=O)Cc2ccc(C(=O)NC3CCCC3)o2)cc1,8.33% (inactive)
11,O=C(CSc1nc2c(c(=O)n1-c1ccccc1)SCC2)N1CCN(c2ccccc2)CC1,5.23% (inactive)
12,O=c1cc(-c2ccc(O)cc2)oc2c(O)c(O)c(O)c(O)c12,89.5% (active)
13,CN(C)C(=O)c1nnc(Cc2ccc(Cl)cc2)o1,12.9% (inactive)
14,COC(=O)C(N)CCCCN (stereo unspecified),3.45% (inactive)
15,COc1ccccc1C(=O)OCn1nnc2ccccc2c1=O,-5% (inactive)
16,CCOC(=O)N1CCN(C(=O)c2ccc3c(c2)N(Cc2ccc(F)cc2)CCS3)CC1,3.51% (inactive)
17,CC(C)COC(=O)C1C2C=CC3(CN(C4CCCC4)C(=O)C13)O2 (stereo unspecified),8.33% (inactive)
18,Cc1ccc(S(=O)(=O)NCc2ccc3c(c2)cc(C)n3C)cc1,11.8% (inactive)
19,c1ccc(Nc2nc3ccccc3n3nnnc23)cc1,1.79% (inactive)
20,Cc1cc(C)cc(N2CC(c3nc4ccccc4n3C)CC2=O)c1 (stereo unspecified),5.06% (inactive)
21,O=c1cc(-c2ccc(O)cc2)oc2c(-c3c(O)cc(O)c4c(=O)cc(-c5ccc(O)cc5)oc34)c(O)cc(O)c12,3.51% (inactive)
22,Cc1c(C)c2c(OCC(=O)N[C@@H](Cc3ccccc3)C(=O)O)cc3c(c2oc1=O)CCC(C)(C)O3,-1.79% (inactive)
23,COc1cccc(CNC(=O)COc2cc3c(c4oc(=O)cc(C)c24)CCC(C)(C)O3)c1,-8.44% (inactive)

row,Compound,inhibition
1,CC1CCCN(C(c2ccccc2)c2sc3ncnn3c2O)C1 (stereo unspecified),5.06% (inactive)
2,Nc1nc2n(n1)C(c1cccc(Br)c1)CC(c1ccc(F)cc1)N2 (stereo unspecified),23.4% (inactive)
3,CC(=O)c1ccc(N2CCN(C(=O)c3ccc(NC4=NC5CS(=O)(=O)CC5S4)cc3)CC2)cc1 (stereo unspecified),3.39% (inactive)
4,COc1cccc(C2c3[nH]c4ccccc4c3C[C@H]3C(=O)N(c4ccccc4C(=O)N4CCCC4C(=O)O)C(=O)N23)c1 (stereo partly specified),-3.51% (inactive)
5,Cc1cccc(C(=O)N2CCN(Cc3ccc4c(c3)OCO4)CC2)c1,5.77% (inactive)
6,Cc1noc(C)c1S(=O)(=O)N1CCN(C(c2ccccc2)c2ccc(Cl)cc2)CC1 (stereo unspecified),8.33% (inactive)
7,COc1cc(-c2cc(=O)c3c(O)c(OC)c(OC)c(OC)c3o2)cc(OC)c1OC,3.45% (inactive)
8,Cc1cccc(-n2c(CNC(=O)c3ccccc3)nnc2SCC(=O)Nc2nccs2)c1,12.5% (inactive)
9,Cc1cc(C)n2nc(S(=O)(=O)N(C)c3ccccc3)nc2n1,6.52% (inactive)
10,Cc1[nH]c2ccccc2c1SCC(=O)N1CCCc2ccccc21,1.79% (inactive)
11,Cc1ccc(Cl)cc1N1CCN(C(=O)COc2ccc(S(=O)(=O)NC(C)C)cc2)CC1,7.28% (inactive)
12,NC(=O)c1cccc2c1C(=O)N(C1CCCCC1)C2,6.78% (inactive)
13,O=C(COc1ccc2c(c1)oc(=O)c1ccccc12)N[C@@H](Cc1ccccc1)C(=O)O,0% (inactive)
14,Cc1cc2c(cc1S(=O)(=O)N1CCCCC1)OCC(=O)N2,10.9% (inactive)
15,Cc1cc(NS(=O)(=O)c2ccc(NC(=O)c3cnc4scc(C)n4c3=O)cc2)nc(C)n1,6.2% (inactive)
16,COc1ccc(NC(=O)c2cc(S(=O)(=O)N3CCc4ccccc43)cn2C)cc1,-3.51% (inactive)
17,Cc1ccc(S(=O)(=O)NCc2ccc3[nH]c(C)cc3c2)cc1,3.57% (inactive)
18,CC(=O)Nc1cccc(NS(=O)(=O)c2cn(C)c(=O)n(C)c2=O)c1,3.85% (inactive)
19,CCOc1ccc(-c2nc(CS(=O)(=O)CC(=O)NCc3ccc(F)cc3)c(C)o2)cc1,3.57% (inactive)
20,COc1ccc(S(=O)(=O)NCc2ccc3c(c2)cc(C)n3C)cc1,62.3% (active)
21,CC1CC(=O)c2c(cc3c(-c4c(O)cc(O)c5c(O)c6c(cc45)OC(C)CC6=O)c(O)cc(O)c3c2O)O1 (stereo unspecified),6.56% (inactive)
22,COc1ccc(N(C(=O)c2ccncc2)S(=O)(=O)c2ccc(OC)c(OC)c2)cc1,11.1% (inactive)
23,CCOC(=O)C(C)n1cnc2c(nnn2-c2ccc(F)cc2)c1=O (stereo unspecified),7.02% (inactive)

row,Compound,inhibition
1,CCn1c(C(=O)N2CCC(C(=O)NCc3ccc4c(c3)OCO4)CC2)cc2sccc21,8.81% (inactive)
2,Cc1c(C(=O)NNc2cc(=O)n(C)c(=O)n2C)cccc1[N+](=O)[O-],1.72% (inactive)
3,O=C(CCC(=O)N1CCOc2ccccc21)Nc1ccccc1Br,6.78% (inactive)
4,CCCCOC(=O)c1cc(=O)[nH]c(=O)[nH]1,5.12% (inactive)
5,Cc1ccc(NC(=S)NCc2ccc3[nH]c4c(c3c2)CCCC4)cc1,4.39% (inactive)
6,CCOc1ccc(NC(=O)c2cccc(NC3=NC4CS(=O)(=O)CC4S3)c2)cc1 (stereo unspecified),5.12% (inactive)
7,CCCNC(=O)C1=C(C)C(=O)OC12CCC(C)CC2 (stereo unspecified),9.55% (inactive)
8,COC(=O)CN1C(=O)COc2ccc(Cl)cc21,16.7% (inactive)
9,CCOc1ccc(C2C(C(=O)Nc3ccc(F)cc3)=C(C)Nc3nc(CCCO)nn32)cc1 (stereo unspecified),10% (inactive)
10,O=C(Cn1cc2c(n1)CCCC2)NCCCN1CCN(Cc2ccccc2)CC1,4.17% (inactive)
11,COc1ccc2[nH]c3c(c2c1)CCN1C(=O)N([C@@H](C)C(=O)NCc2ccc(C)cc2)C(=O)[C@]31C,0% (inactive)
12,O=C(O)C(c1ccccc1)c1ccccc1,8.45% (inactive)
13,Cn1c(C(=O)NCCN2CCc3ccccc3C2)cc2c(=O)n(C)c3ccccc3c21,20.8% (inactive)
14,CCOC(=O)N1CCC(N2Cc3cccc(C(=O)N4CCN(C5CCCCC5)CC4)c3C2=O)CC1,5.77% (inactive)
15,CCOC(=O)N1CCc2c(sc(NC(=O)c3ccc(S(=O)(=O)N4CCCC4)cc3)c2C#N)C1,0% (inactive)
16,CCOc1ccc(-n2c(SCC(=O)N3CCc4ccccc43)nnc2-c2c[nH]c3ccccc23)cc1,13.3% (inactive)
17,O=C(NCCCN1CCOCC1)c1ccccc1N1C(=O)[C@@H]2Cc3c([nH]c4ccccc34)C(c3cccc(Cl)c3)N2C1=O (stereo partly specified),0% (inactive)
18,Cc1cc2ccccc2n1CCNC(=O)C(C)(C)C,57.3% (active)
19,COC(=O)c1ccccc1NC(=O)C1CCCN(c2nnc(-n3cccc3)s2)C1 (stereo unspecified),0.909% (inactive)
20,COC(=O)C1(Cc2ccc(O)c(CC3OC3(C)C)c2)OC(=O)C(O)=C1c1ccc(O)cc1 (stereo unspecified),6.79% (inactive)
21,CC1Cc2ccccc2N1C(=O)c1cnc2sccn2c1=O (stereo unspecified),-0.943% (inactive)
22,Cc1cc(Cl)cc2sc(NC(=O)c3ccco3)nc12,3.57% (inactive)
